Rows were chosen to be rich in hits. Some 7% of all compounds tested hit in one or more screens of this group.
AHR activator – activators of human aryl hydrocarbon receptor. 320,000 tested, 2.5% active. activation, % at 5 µM. AHR-responsive luciferase reporter cells, luminescence. P35869; in the data active = activation above about 47%
Target sequence (P35869 whole entry, looked up): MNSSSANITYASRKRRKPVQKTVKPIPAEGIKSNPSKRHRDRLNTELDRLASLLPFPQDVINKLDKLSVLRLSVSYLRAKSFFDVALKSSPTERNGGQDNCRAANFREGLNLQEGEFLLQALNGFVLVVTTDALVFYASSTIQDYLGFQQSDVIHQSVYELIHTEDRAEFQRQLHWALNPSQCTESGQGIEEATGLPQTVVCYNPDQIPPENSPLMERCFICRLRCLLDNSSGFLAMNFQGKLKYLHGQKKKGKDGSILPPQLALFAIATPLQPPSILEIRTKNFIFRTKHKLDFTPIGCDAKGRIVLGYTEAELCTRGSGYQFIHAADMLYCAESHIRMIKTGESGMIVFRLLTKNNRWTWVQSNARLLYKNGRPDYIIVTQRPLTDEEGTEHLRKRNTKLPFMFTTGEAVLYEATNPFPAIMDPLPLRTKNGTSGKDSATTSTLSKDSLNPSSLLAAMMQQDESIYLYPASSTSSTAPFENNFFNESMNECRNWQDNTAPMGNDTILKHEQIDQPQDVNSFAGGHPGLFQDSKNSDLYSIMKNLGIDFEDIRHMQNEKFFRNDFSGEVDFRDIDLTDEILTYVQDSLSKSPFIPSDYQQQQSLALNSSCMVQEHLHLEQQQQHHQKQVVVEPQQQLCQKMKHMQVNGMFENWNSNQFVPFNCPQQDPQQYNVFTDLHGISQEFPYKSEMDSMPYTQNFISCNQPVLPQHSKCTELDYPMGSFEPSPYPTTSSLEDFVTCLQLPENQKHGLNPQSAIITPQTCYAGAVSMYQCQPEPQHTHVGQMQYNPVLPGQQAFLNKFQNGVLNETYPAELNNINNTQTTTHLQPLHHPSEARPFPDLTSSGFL
ADAM10 inh – inhibitors of human ADAM10; 370,000 tested, 0.62% active; AID 720582; O14672; recombinant ADAM10, EDANS/DABCYL FRET peptide cleavage, 3 h; inhibition, % at 7 µM;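 active = inhibition above a per-campaign cutoff equal to the mean of compounds falling between control-based bounds plus 3 SD, cut at about 20% in these data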
rCAG RNA binder – r(CAG) repeat RNA binding; TO-PRO-1 dye displacement fluorescence; inhibition, % at 3 µM; 370,000 tested, 1.3% active;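 active = inhibition above the plate cutoff, the mean of all test compounds on that plate plus 3 SD, cut at about 35% in these data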;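 note: higher means more dye released from RNA so lower well fluorescence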
proKLK7 act – activates the human kallikrein-7 zymogen; P49862; purified proKLK7, EDANS-DABCYL substrate fluorescence; 100% is mature enzyme control, 0% vehicle; activation, % at 7 µM; 370,000 tested, 0.9% active; AID 652039;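 active = activation above the mean of all tested compounds plus 3 SD, computed per campaign excluding outliers beyond control limits, cut at about 13% in these data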
GRIN3A LBD mod – modulates the human NR3A ligand-binding domain | NR3A LBD differential scanning fluorimetry, Tm shift; 0% = protein alone, 100% = glycine-bound protein | Tm shift relative to glycine control, % at 25 µM | 340,000 tested, 2.5% active | AID 1259313;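 active = melting temperature shift of at least 10% of the positive control shift, at one fixed dose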
ADAM17 inh – inhibits human ADAM17; AID 720648; inhibition, % at 6.95 µM; 370,000 tested, 0.83% active; recombinant ADAM17, EDANS/DABCYL FRET peptide cleavage;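 active = inhibition above the mean of compounds lying between control limits plus 3 SD, set per campaign, cut at about 8.5% in these data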
KLK7 act conf – confirmation of human kallikrein-7 zymogen activators | shares compounds with proKLK7 act | purified proKLK7, EDANS-DABCYL substrate fluorescence; scaled: vehicle 0, mature enzyme 100 | activation, % at 7 µM | 3,200 tested, 68% active | AID 686949;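 active = activation, as change over the incubation, above the mean of all tested compounds plus 3 SD, cut at about 13% in these data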
EDANS-DABCYL int – fluorescence interference counter-screen for KLK7 activators. shares compounds with proKLK7 act. EDANS-DABCYL substrate fluorescence interference, no enzyme, 4 h; solvent 0%, active enzyme control 100%. activation, % at 7 µM. 3,200 tested, 80% active;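 active = activation above the all-compound mean plus 3 SD, ignoring values outside control-based bounds, cut at about 4.8% in these data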;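 note: value is the 4 h activation minus the activation read at time zero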
EDANS interf – optically interferes with EDANS-DABCYL fluorescence, kallikrein-7 activator counter-screen; EDANS-DABCYL peptide fluorescence interference, no enzyme; 250 tested, 20% active; AID 720493; EC50, µM; shares compounds with proKLK7 act;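 active = compounds that raise the fluorescence signal in this interference counterscreen, with EC50 at or below 10 µM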;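 note: intact quenched peptide substrate alone read at 355 nm excitation and 520 nm emission; signal is fluorescence gain from T0 to T4 after four hours at room temperature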
A number is an active result.

Results for COCCCn1c(C(=O)NCCN2CCOCC2)cc2c(=O)n3cccc(C)c3nc21 ?
AHR activator: inactive; ADAM10 inh: inactive; rCAG RNA binder: inactive; proKLK7 act: 15; GRIN3A LBD mod: inactive; ADAM17 inh: inactive; KLK7 act conf: 38; EDANS-DABCYL int: 28; EDANS interf: inactive

Results for Cc1ccc(-c2nn(-c3ccccc3)cc2C(=O)Nc2cccc(S(=O)(=O)NC3=NCCC3)c2)cc1 ?
ADAM10 inh: inactive; rCAG RNA binder: inactive; proKLK7 act: inactive; ADAM17 inh: inactive

What do the screens show for `O=C(NC1CCCC1)c1cc2c(=O)n3ccccc3nc2s1`?
AHR activator: inactive; ADAM10 inh: inactive; rCAG RNA binder: inactive; proKLK7 act: 61; GRIN3A LBD mod: inactive; ADAM17 inh: inactive; KLK7 act conf: 75; EDANS-DABCYL int: 66

Results for CONC(=O)c1ccc(-c2cccc3nccn23)cc1 ?
ADAM10 inh: inactive; rCAG RNA binder: inactive; proKLK7 act: 13.3; ADAM17 inh: inactive; KLK7 act conf: inactive; EDANS-DABCYL int: 12.4

What do the screens show for `COC(=O)C1=C(C)N(Cc2ccc(Br)cc2)C(=S)NC1c1cccc(OC)c1` (stereo not given)?
ADAM10 inh: inactive; rCAG RNA binder: inactive; proKLK7 act: inactive; ADAM17 inh: inactive

What do the screens show for `CCOC(=O)C1CCN(S(=O)(=O)CCNC(=O)c2ccc(F)cc2)CC1`?
AHR activator: inactive; ADAM10 inh: inactive; rCAG RNA binder: inactive; proKLK7 act: inactive; GRIN3A LBD mod: inactive; ADAM17 inh: inactive

How did C[C@H](CO)N1C[C@H](C)[C@@H](CN(C)C(=O)Nc2cccc(Oc3ccccn3)c2)OCc2cn(nn2)CCCC1=O do in these assays?
ADAM10 inh: inactive; rCAG RNA binder: inactive; proKLK7 act: inactive; ADAM17 inh: inactive

What do the screens show for `COC(=O)C1CCN(C(=O)CCn2nnc(-c3cccs3)n2)CC1`?
ADAM10 inh: inactive; rCAG RNA binder: inactive; proKLK7 act: inactive; ADAM17 inh: inactive

What do the screens show for `N=c1c(C(=O)NCc2ccc(F)cc2)cc2c(=O)n3ccccc3nc2n1CC1CCCO1` (stereo not given)?
AHR activator: inactive; ADAM10 inh: inactive; rCAG RNA binder: inactive; proKLK7 act: 21; GRIN3A LBD mod: inactive; ADAM17 inh: inactive; KLK7 act conf: inactive; EDANS-DABCYL int: inactive

Results for C[C@H](O)[C@@H]1C(=O)N2CCc3c([nH]c4ccccc34)[C@@H]2C[C@@H]1N(C)S(=O)(=O)c1ccccc1 ?
ADAM10 inh: inactive; rCAG RNA binder: inactive; proKLK7 act: 59; ADAM17 inh: inactive; KLK7 act conf: 43; EDANS-DABCYL int: 37; EDANS interf: 7.5

How did CCCCn1c(=O)nc2n(-c3ccccc3)c3ccccc3cc-2c1=O do in these assays?
AHR activator: inactive; ADAM10 inh: inactive; rCAG RNA binder: inactive; proKLK7 act: 14.8; GRIN3A LBD mod: inactive; ADAM17 inh: inactive; KLK7 act conf: 15.8; EDANS-DABCYL int: 24.0

What do the screens show for `CN(CCCOC(=O)c1occ2ccccc12)C1CN(Cc2cn(Cc3ccccc3Cl)nn2)S(=O)(=O)C1` (stereo not given)?
ADAM10 inh: inactive; rCAG RNA binder: inactive; proKLK7 act: inactive; ADAM17 inh: inactive

How did CCCN(CCC)CCNC(=O)C1CCN(S(=O)(=O)c2cccc3nsnc23)CC1 do in these assays?
AHR activator: inactive; ADAM10 inh: inactive; rCAG RNA binder: inactive; proKLK7 act: inactive; GRIN3A LBD mod: inactive; ADAM17 inh: inactive

How did Cc1cc(=O)n2nc(N3CCC(C(=O)NCc4ccccc4Cl)CC3)sc2n1 do in these assays?
AHR activator: inactive; ADAM10 inh: inactive; rCAG RNA binder: inactive; proKLK7 act: inactive; GRIN3A LBD mod: inactive; ADAM17 inh: inactive

Results for COc1ccc(OC)c(/C=C/C(=O)OCC(=O)NCc2ccccc2)c1 ?
AHR activator: inactive; ADAM10 inh: inactive; rCAG RNA binder: inactive; proKLK7 act: 15; GRIN3A LBD mod: inactive; ADAM17 inh: inactive; KLK7 act conf: inactive; EDANS-DABCYL int: 8.3

Results for CCc1ccc2[nH]cc(S(=O)(=O)c3ccc(C)c(C)c3)c(=O)c2c1 ?
AHR activator: inactive; ADAM10 inh: inactive; rCAG RNA binder: inactive; proKLK7 act: inactive; GRIN3A LBD mod: inactive; ADAM17 inh: inactive

What do the screens show for `Cc1nc(NS(=O)(=O)c2ccccc2)sc1NC(=O)Nc1ccccc1`?
AHR activator: inactive; ADAM10 inh: inactive; rCAG RNA binder: inactive; proKLK7 act: inactive; GRIN3A LBD mod: inactive; ADAM17 inh: inactive

What do the screens show for `c1ccc(Nc2nc(N3CCOCC3)nc(N3CCOCC3)n2)cc1`?
AHR activator: inactive; ADAM10 inh: inactive; rCAG RNA binder: inactive; proKLK7 act: inactive; GRIN3A LBD mod: inactive; ADAM17 inh: inactive

Results for CC(C)(C)c1ccc(S(=O)(=O)N2CCCC(C(=O)NCc3cccs3)C2)cc1 (stereo not given) ?
ADAM10 inh: inactive; rCAG RNA binder: inactive; proKLK7 act: inactive; ADAM17 inh: inactive

Results for Cc1cc(O)ccc1NS(=O)(=O)c1ccc2c3c(cccc13)C(=O)N2 ?
AHR activator: inactive; ADAM10 inh: inactive; rCAG RNA binder: inactive; proKLK7 act: 81; GRIN3A LBD mod: inactive; ADAM17 inh: inactive; KLK7 act conf: 86; EDANS-DABCYL int: 98

What do the screens show for `CNC(=S)NNC(=O)c1cccs1`?
AHR activator: inactive; ADAM10 inh: inactive; rCAG RNA binder: inactive; proKLK7 act: 13; GRIN3A LBD mod: inactive; ADAM17 inh: inactive; KLK7 act conf: 14; EDANS-DABCYL int: 13

Results for N#Cc1cc2c(=O)n3ccccc3nc2n(-c2ccccc2Cl)c1=O ?
AHR activator: inactive; ADAM10 inh: inactive; rCAG RNA binder: inactive; proKLK7 act: 31; GRIN3A LBD mod: inactive; ADAM17 inh: inactive; KLK7 act conf: 32; EDANS-DABCYL int: 36

Results for O=C1Nc2ccc(S(=O)(=O)N(CCO)CCO)c3cccc1c23 ?
ADAM10 inh: inactive; rCAG RNA binder: inactive; proKLK7 act: 45; GRIN3A LBD mod: inactive; ADAM17 inh: inactive; KLK7 act conf: 42; EDANS-DABCYL int: 50

What do the screens show for `COc1ccc(-c2cn(-c3ccccc3)c3[n+]2CCS3)cc1`?
AHR activator: inactive; ADAM10 inh: inactive; rCAG RNA binder: inactive; proKLK7 act: inactive; GRIN3A LBD mod: inactive; ADAM17 inh: inactive

What do the screens show for `O=C1c2cccc3cccc(c23)C(=O)N1OS(=O)(=O)c1ccccc1`?
AHR activator: inactive; ADAM10 inh: inactive; rCAG RNA binder: inactive; proKLK7 act: 26.1; GRIN3A LBD mod: inactive; ADAM17 inh: inactive; KLK7 act conf: inactive; EDANS-DABCYL int: inactive

Screening data: PubChem BioAssay, several laboratories
